# Results taken from PubChem BioAssay AID1792 (The Scripps Research Institute Molecular Screening Center, 2009).
# Among all 16,000 compounds or so, about 130 (0.81%) were called active. Many of the other results were omitted from the sample, so actives are more common in it than they were. A number with no mark means an inactive call. Rule as the data show it: active = inhibition above about 75%; inactive = the rest.
# Target: NADPH oxidase 1 (Homo sapiens) (UniProt Q9Y5S8)
# Experiment: inhibitors of human NADPH oxidase 1 (Nox1) (AID 1792)
# Conditions: HT29 cells, luminol chemiluminescence ROS; at 6.7 µM; stronger effect = higher value
# Sequence of NADPH oxidase 1 (Homo sapiens) (Q9Y5S8 whole entry, looked up): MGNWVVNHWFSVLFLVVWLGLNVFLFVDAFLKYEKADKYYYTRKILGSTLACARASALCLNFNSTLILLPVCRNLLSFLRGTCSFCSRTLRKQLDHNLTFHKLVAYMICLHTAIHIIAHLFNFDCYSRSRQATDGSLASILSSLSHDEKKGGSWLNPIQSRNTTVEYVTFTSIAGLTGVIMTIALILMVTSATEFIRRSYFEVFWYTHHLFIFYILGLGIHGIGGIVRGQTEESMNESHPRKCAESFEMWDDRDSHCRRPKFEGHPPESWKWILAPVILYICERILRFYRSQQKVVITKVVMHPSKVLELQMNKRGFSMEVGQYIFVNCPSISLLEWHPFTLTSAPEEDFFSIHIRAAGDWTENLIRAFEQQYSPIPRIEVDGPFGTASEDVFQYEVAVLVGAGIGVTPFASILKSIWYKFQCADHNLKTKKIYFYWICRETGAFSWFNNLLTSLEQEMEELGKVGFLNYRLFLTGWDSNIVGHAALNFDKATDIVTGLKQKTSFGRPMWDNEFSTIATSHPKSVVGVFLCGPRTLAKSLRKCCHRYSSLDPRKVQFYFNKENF
row,SMILES,inhibition
1,Cc1c(S(=O)(=O)c2ccc(Cl)cc2)csc1C(=O)Nc1ccc2c(c1)OCCO2,-34.3%
2,Cc1ccc(NC(=S)C(C#N)C(=O)N2CCCC2)c(C)c1 (stereo not drawn),-73.4%
3,CSc1nc(-n2nc(C)cc2C)nc(-c2ccco2)c1C#N,-107%
4,CC1(C)C=Cc2cc(-c3noc(-c4ccccc4)n3)ccc2O1,-38.9%
5,O=C(NNc1ccc(C(F)(F)F)cn1)c1ccccc1Cl,40.9%
6,COc1ccccc1N1CCN(C/C(N)=N/O)CC1,-72.5%
7,CCOC(=O)CC(=O)CSc1nnc(N)s1,-48%
8,Cc1noc(C)c1S(=O)(=O)NCc1cc(F)cc2c1OCOC2,-23.9%
9,NNC(=O)CC1C(=O)NCCN1Cc1c(Cl)cccc1Cl (stereo not drawn),14.9%
10,O=C1C(Cl)=C(Oc2cc(Cl)c(Cl)cc2Cl)C(=O)c2ccccc21,64%
11,CN(C)c1ccc(C=Nc2ccc(S(N)(=O)=O)cc2)cc1,-7.18%
12,NC(=O)c1ccc(-c2csnn2)cc1,-4.63%
13,Nc1c(-c2nnc(SCC(=O)c3ccccc3)o2)cnn1-c1ccccc1,26.2%
14,Cc1ccc2sc(NC(=O)NC(=O)c3c(Cl)cccc3Cl)nc2c1,-14.9%
15,Clc1ccc(-c2csc(N/N=C\c3ccn[nH]3)n2)cc1,19%
16,CC1(C)c2ccccc2-n2c1cc(O)c(-c1ccccc1)c2=O,-50%
17,CC(OC(=O)c1cccc(Cl)c1)c1ccc[n+](C)c1 (stereo not drawn),-47.2%
18,COc1cc(OC)nc(/N=C/c2nc(-c3ccccc3)oc2O)n1,16.6%
19,CCCCC#Cc1cncc(C(=O)NNC(=O)Nc2ccc(Cl)cc2)c1,11.2%
20,Cn1cnnc1SCC(=O)Nc1cc(C(F)(F)F)cc(C(F)(F)F)c1,-26.6%
21,CN1CCCCC(C2=C(Cl)C(=O)CCC2)C1=O (stereo not drawn),-2.08%
22,N/C(=N/OC(=O)NC(=O)c1c(Cl)cccc1Cl)c1ccc(F)cc1F,-11.4%
23,COc1ccc(S(=O)c2ccccc2C(=O)O)c(C(=O)O)c1 (stereo not drawn),-11.3%
24,NS(=O)(=O)c1ccc(Oc2c(Cl)cccc2[N+](=O)[O-])cc1,21.2%
25,CC(=O)Nc1ccc(F)cc1F,-7.89%
26,Nc1[nH]c(=O)nc2nc[nH]c12,10.8%

row,SMILES,inhibition
1,Cc1nc(-c2ccccc2)sc1-c1nnc(C2CC2)o1,-8.29%
2,O=C(NNC(=O)C1c2ccccc2Oc2ccccc21)c1cccc(F)c1,-30.2%
3,O=C(O)CC(CC(=O)O)c1ccc(C(F)(F)F)cc1,-30.4%
4,CCOC(=O)c1sc(SC)c(-c2ccccc2)c1N,0%
5,O=C(NCc1cccnc1)Nc1cccc(NC(=O)NCc2cccnc2)c1F,-23.7%
6,O=C1C(Nc2ccccc2)=CC(c2ccc([N+](=O)[O-])cc2)N1c1ccccc1 (stereo not drawn),-5.43%
7,N/C(Cc1ccc(F)cc1F)=N\OC(=O)c1cccc(C(F)(F)F)c1,-67.4%
8,COC(=O)c1sccc1-c1ccc(/C(C)=N/NC(N)=O)o1,-53.5%
9,CSc1sc(C(=O)NC2CC2)c(-c2ccc(Cl)cc2)c1C#N,-9.35%
10,O=C(O)C1CCC1C(=O)Nc1nnc(C2CC2)s1 (stereo not drawn),12%
11,O=C(Nc1ccc(C(F)(F)F)cc1)Nc1ccccc1C(=O)O,-32.5%
12,CCOC(=O)Cc1cnc(NN=C2C3CC4CC(C3)CC2C4)s1,55.1%
13,Cc1ccc(S(=O)(=O)N/N=C/c2ccc(O)cc2O)cc1,-34.9%
14,Cc1[nH]ncc1S(=O)(=O)c1ccc(Cl)cc1,-77.8%
15,COc1ccc(NC(=S)Nc2ccc(OC)cc2)cc1,3.7%
16,COc1ccc(COCC(O)CN2CCC(C(N)=O)CC2)cc1 (stereo not drawn),-52.2%
17,O=C1CCC(=O)N(c2ccccc2)N1,5.82%
18,CN([C@H]1CCN2CCc3ccccc3C2C1)S(C)(=O)=O (stereo partly drawn),-68.5%
19,CCCCNc1nc(N)ns1,-43%
20,CCOC(=O)c1c[nH]n2c(=O)c3c(nc12)CCC3,-13%
21,Clc1ccc(CO/N=C/c2nc3ccccc3s2)cc1,-46.7%
22,C#CC(C)(CC)OCC(O)CS(=O)(=O)O (stereo not drawn),-13.2%
23,OC(c1ccncc1)c1c[nH]c2ccccc12 (stereo not drawn),-46.2%
24,Cc1ccc(OC(=O)c2nn(-c3ccccc3)nc2C)c([N+](=O)[O-])n1,-75.6%
25,O=C1NCCN1CCNS(=O)(=O)c1cc(Cl)sc1Cl,14.5%
26,Cc1[nH]c2ccccc2c1Sc1ccc(Cl)cc1,-26.1%

row,SMILES,inhibition
1,COc1ccc(NC(=O)C2CC(C)=C(C)CC2C(=O)O)c(N2CCOCC2)n1 (stereo not drawn),-11.6%
2,O=C1c2ccccc2C(=O)N1CNc1ccc(C2CCCCC2)cc1,-10.4%
3,CC1(C)CC(=O)c2c(NCc3ccco3)sc(C#N)c2C1,-14.6%
4,COC(=O)c1sc(S(C)=O)c(-c2ccon2)c1C (stereo not drawn),-55.1%
5,N#CCc1ccc(NC(=O)c2ccccc2C(=O)Nc2ccc(CC#N)cc2)cc1,-21.7%
6,FC(F)(F)c1cccc(-n2c(-c3ccncc3)n[nH]c2=S)c1,-29.9%
7,COc1cccc2c1c(NS(=O)(=O)c1cn(C)cn1)nn2C,-41.2%
8,N#Cc1cccnc1NNC(=O)Nc1ccc(OCc2ccccc2)cc1,61.8%
9,Cc1nn(C)c(C)c1Sc1nccc(-c2cccnc2)n1,17.5%
10,COC(=O)c1ccccc1-c1c2ccc(=O)cc-2oc2cc(O)ccc12,-13%
11,CCCCCCCCCCCCCC#CC(O)C(N)CO (stereo not drawn),-24.7%
12,Cn1nc(-c2ccccc2)cc1N,12.5%
13,CCOC(=O)NC(=O)/C(=C/NCc1cccs1)C(=O)OCC,-20.5%
14,Cc1cc(C(=O)NNC(=O)c2cc(C)n(C(C)(C)C)n2)no1,-45.9%
15,Cc1onc(-c2ccccc2)c1C(=O)Sc1ccc(C(F)(F)F)cn1,-30.5%
16,Cc1nc(-n2cccc2)sc1C(=O)N/N=C/c1ccccc1Cl,6.52%
17,Cc1nn(-c2ccccc2)nc1C(=O)Nc1nnc(C2CC2)s1,-13.2%
18,FC(F)(F)c1ccc(/C=N/Nc2nccc(C(F)(F)F)n2)cc1,-24.2%
19,CC(C)n1c(SCC(=O)c2cccc([N+](=O)[O-])c2)nc2cc(C(F)(F)F)ccc21,4.76%
20,Cc1ccc2oc(-c3cccs3)nc2c1,-69.6%
21,O=[N+]([O-])c1ccc(CSc2nc3cc(Cl)c(F)cc3[nH]2)cc1,10.8%
22,CC(C)(C)c1ccc(NC(=O)c2ccco2)c(NC(=O)C(Cl)(Cl)Cl)c1,6.12%
23,O=S(=O)(Cc1cccc(C(F)(F)F)c1)NCc1ccc2c(c1)OCO2,-29.2%
24,O=[N+]([O-])c1ccc(N2CCOCC2)cc1,23.6%
25,N#CCCN(CCc1ccccn1)S(=O)(=O)c1ccc2c(c1)CCO2,35.1%
26,CCOC(=O)/C(C#N)=C/N/S(C)=N/N=C/c1ccc(N(C)C)cc1 (stereo not drawn),3.26%

row,SMILES,inhibition
1,CCOC(=O)c1sc2ccccc2c1N,-25.5%
2,CN(C)CCC(O)c1ccc2c(c1)OCCCCO2 (stereo not drawn),-25.5%
3,Cc1nc(-c2ccccn2)n2nnnc2c1Cl,-68.7%
4,O=S(=O)(c1ccc(Cl)cc1)n1nccc1/C=C/c1cccs1,-18.9%
5,Cc1ccc(S(C)(=O)=NC(=O)NS(=O)(=O)Oc2ccc(Cl)cc2Cl)cc1 (stereo not drawn),-64.7%
6,Cc1ccc(S(=O)(=O)NNC(=S)NC(C)(C)C)cc1,-24.1%
7,CSc1ccc(Br)cc1,-59.5%
8,COC(=O)c1cc(OC)c(OC)cc1NS(=O)(=O)c1ccsc1C(=O)OC,-24.8%
9,N/C(CC(=O)Nc1ccc(F)c(Cl)c1)=N\O,8.11%
10,Oc1c(Cl)c(Cl)c(Cl)c2ccccc12,-9.97%
11,Cc1c(CC(=O)Oc2ccc([N+](=O)[O-])cc2)sc2ccc(Cl)cc12,15.6%
12,O=C(Nc1ccccc1C(F)(F)F)N1CCCC1c1cccnc1 (stereo not drawn),-8.11%
13,CSc1nnc(SC)n1CCNC(=O)Nc1cccc(Cl)c1,-65%
14,O=S(=O)(Oc1ncccc1C(F)(F)F)c1cccc(F)c1,-33.3%
15,CCOC(=O)O/N=C(\N)c1ccc(Cl)cc1,26%
16,CC1=NCCNC(C)=C1N1CCOCC1,-21.2%
17,COc1ccc(/C=N/N2CCC(=O)Nc3ccccc32)c(OC)c1,-3%
18,CCCN(CCC)S(=O)(=O)c1ccc(C(=O)N2CC3CCC(CC3)C2)cc1,-49.5%
19,Cc1oc(-c2ccc(Cl)cc2)cc1C(=O)N1CCN(Cc2ccccc2)CC1,-19.5%
20,Cc1nn2c(=O)c3c4c(sc3nc2[nH]c1=O)CCCC4,-87%
21,O=C(NCc1ccc2c(c1)OCO2)c1cccc2c1OCCCO2,-22.4%
22,NNC(=O)c1csc(COc2ccc(C3SCCS3)cc2)n1,4.76%
23,O=C1CCCCC(=O)c2ccccc2N1,-36.9%
24,N#CC(C#N)=C/C=C(/Sc1nc2cc(Cl)ccc2s1)c1ccc(Cl)cc1,-27.8%
25,CCOC1=NC(C(F)(F)F)(C(F)(F)F)N=C(N2CCOCC2)O1,-12.7%
